# Most compounds without a hit are left out; they make up all but 3.7% or so of the library.
# Autofluor counter = counter-screen for toxin protease inhibitors: compound fluorescence | 360,000 compounds, 3.1% hits | fluorescence intensity (concentration not given with the values) | compound autofluorescence counterscreen, microsphere flow cytometry; active compounds read high; in the data active means fluorescence intensity above about 16000; inconclusive means no clear call, values can overlap the other calls
# BoNT-F LC inh = BoNT F light chain protease inhibition. Multiplex microsphere protease cleavage assay, flow cytometry. inhibition, % at 10 µM. 360,000 compounds, 0.22% hits. AID 588497; in the data active means inhibition above about 35%, passing the limit was not always enough; inconclusive means no clear call, values can overlap the other calls; further: plate controls were buffer without enzyme for full effect and enzyme alone for no effect
# MazF activator = increases E. coli MazEF RNase cleavage of RNA; P0AE70; FAM/BHQ RNA-DNA oligo cleavage fluorescence, 5 h; activation, % at 20 µM; 350,000 compounds, 0.32% hits; in the data active means activation above about 50%
# BoNT A protease = BoNT A light chain protease inhibition; multiplex microsphere protease substrate cleavage, flow cytometry; inhibition, % at 10 µM; 360,000 compounds, 0.17% hits; AID 588499; further: plate controls were buffer without enzyme for full effect and enzyme alone for no effect
# Anthrax LF prot = anthrax lethal factor protease inhibition. P15917. multiplex microsphere protease cleavage assay, LF. inhibition, % at 10 µM. 360,000 compounds, 0.12% hits. AID 588501; further: plate controls were buffer without enzyme for full effect and enzyme alone for no effect
# Numbers without * were called inactive; ? = inconclusive; / = no result given. Unless noted, no stated cut-off is given here; in the data, active means inhibition above about 30%; inconclusive means no clear call, values can overlap the other calls; inactive means below that.
SMILES,Autofluor counter,BoNT-F LC inh,MazF activator,BoNT A protease,Anthrax LF prot
CCOC(=O)c1nnn(-c2nonc2N)c1CNC(C)C,21205*,1,2,?,-2
C(=C\CSc1nnnn1-c1ccccc1)/CSc1nnnn1-c1ccccc1,20060*,3,-1,1,-3
O=C(COc1ccccc1)NNc1c2ccccc2nc2ccccc12,2670,-12,-5,1,-4
C=CCSc1nc2sc3c(c2c(=O)n1-c1ccc(C)cc1)CCN(C)C3,4217,-5,1,36*,1
CN(C)c1cccc(NC(=O)CCc2ccccc2)c1,7865,75*,3,12,25
CN(c1ccccc1)c1nc2ccsc2c(=O)s1,21828*,2,0,2,-1
Cc1cc(NC(=O)c2cnn3c(C(F)(F)F)cc(-c4ccccc4)nc23)no1,9195,7,9,1,1
O=C(O)Cc1ccc(NS(=O)(=O)c2ccccc2Br)cc1,4822,-5,1,0,3
CC(=O)NCCn1c(SCC(=O)NCCC2=CCCCC2)nc2ccccc2c1=O,24653*,-9,2,-5,-3
O=C1c2cnc3nc(SCc4cccc(Cl)c4)nn3c2CC2c3ccccc3CCN12 (configuration not stated),21140*,-1,-18,0,0
CC(=O)CSc1nc2cc3c(cc2cc1C#N)OCCO3,3414,-4,80*,4,0
Cc1cc(NC(=O)c2ccc3sc([C@@H]4O[C@H](CO)[C@H](O)[C@H](O)[C@H]4O)nc3c2)no1,2980,2,/,0,-8
CC(C)C(NC(=O)c1ccc(Cl)cc1)C(=O)NCC1CCCO1 (configuration not stated),3724,-4,-1,-3,-3
COc1ccc(C(=O)Nn2c(CC(C)C)nc3cc(OC)c(OC)cc3c2=O)c(OC)c1,4221,?,7,-2,3
CCCCCn1c(=O)c(C(=O)c2ccccc2)nc2ccccc21,18403*,3,4,?,-12
NC(=O)C(c1ccc(Cl)cc1Cl)c1ncc(C(F)(F)F)cc1Cl (configuration not stated),19681*,0,-7,?,0
CCCCCOC(=O)C1C2C=CC3(CN(c4ccccc4C)C(=O)C13)O2 (configuration not stated),21724*,2,-5,1,0
Cc1cccc(Cn2c(NCCO)nc3c2c(=O)n(C)c(=O)n3C)c1,6820,-4,2,1,-2
N#Cc1ccc(CSc2nnc(-c3ccccc3)n2Cc2ccco2)cc1,24109*,-2,-2,?,-2
O=C(OCC1CCC=CO1)C1CCC=CO1 (configuration not stated),3045,-18,7,0,-3
CC1CCCN(c2oc(-c3cccc4ccccc34)nc2C#N)C1 (configuration not stated),17536*,16,2,10,-15
COc1ccc(CCNC(=O)c2ccc3c(c2)OCCO3)cc1,3469,-2,-8,0,-5
CSCC[C@H](NC(=O)OC(C)(C)C)c1nnc(SCC=C(C)C)o1,25549*,-10,-1,-7,-6
CCOC(=O)C1=C[C@@H](c2ccccc2)N(S(=O)(=O)c2ccc(C)cc2)[C@H]1c1ccc(OC)cc1,4068,12,/,0,-8
O=S(=O)(N/N=C/c1cn(Cc2ccccc2)c2ccccc12)c1ccccc1,22504*,5,-4,2,-2
SMILES,Autofluor counter,BoNT-F LC inh,MazF activator,BoNT A protease,Anthrax LF prot
COc1cc(C2NC(=O)NC(C)=C2C(C)=O)ccc1O (configuration not stated),4516,1,83*,1,-3
COc1ccc(C(CNc2nc(-c3cccnc3)nc3ccccc23)N(C)C)cc1 (configuration not stated),6873,-98,21,6,-2
COc1cc2c(cc1OC)CN(CC(=O)Nc1ccc3c(c1)OC(F)(F)O3)CC2,24021*,-8,2,?,-2
CC(=O)NCCNc1nc2cc(-c3ccc(Cl)cc3C)sc2c(=O)n1C,3705,-1,/,0,-4
Cc1sc2nc(SCC(=O)C(C)(C)C)n(Cc3ccco3)c(=O)c2c1C,22551*,-1,5,1,-3
CC(C)c1c(C#N)c(N)nc(SCC(=O)c2cc3ccccc3oc2=O)c1C#N,4048,6,-6,1,0
CCOC(=O)c1cc(OC(=O)c2ccccc2OC)n(-c2ccccc2)n1,20755*,11,-19,?,-16

# Bioassay records from PubChem.
